# Laboratory results reported in the supplement of paper PMC3414501.
# Counter-ions that a name gives are not always drawn.
# Key:
# [1] = test system: S. cerevisiae SK1 pCDA2-eGFP (USY613), sporulating; experiment: CDA2-GFP sporulation assay sensitivity score (z-score vs DMSO controls); higher = stronger inhibition of sporulation, active = hit call of the paper;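 also: active if sensitivity score above 5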
# [2] = test system: S. cerevisiae NKY1551 his4x/his4B, sporulating; experiment: HIS4 meiotic recombination assay sensitivity score (z-score vs DMSO controls); higher = stronger inhibition of sporulation/recombination, active = hit call of the paper;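 also: active if sensitivity score above 5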
# [3] = test system: S. cerevisiae AD1-9 (efflux-pump deficient), vegetative growth in YPD; experiment: growth sensitivity score (doubling time z-score vs DMSO controls); higher = slower growth, strongly negative scores also mark growth inhibition (complete suppression), active = hit call of the paper
# Method in brief: (§1)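 Optical density of Saccharomyces cerevisiae cultures in microtiter plates was followed every 15 min for 24 hours after seeding at an OD600 of 0.065. Eight solvent-only wells were run per experiment. Growth sensitivity scores were found by subtracting the solvent-only mean from the compound mean and dividing by the solvent-only standard deviation.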
# [4] = test system: S. cerevisiae BY4741 (wild-type), vegetative growth in YPD; experiment: as above
# Method in brief: as §1
SMILES,CDA2-GFP sporulation assay sensitivity score [1],HIS4 meiotic recombination assay sensitivity score [2],growth sensitivity score [3],growth sensitivity score [4]
"Cc1cn([C@H]2C=C[C@@H](CO)O2)c(=O)[nH]c1=O [Stavudine] (stock concentration (mM, diluted 1:100): 10)",-1.16 (inactive),-1.75 (inactive),0.68 (inactive),0.1 (inactive)
"C[C@@H]1O[C@@H](OC[C@H]2O[C@@H](Oc3c(-c4ccc(O)c(O)c4)oc4cc(O)cc(O)c4c3=O)[C@H](O)[C@@H](O)[C@@H]2O)[C@H](O)[C@H](O)[C@H]1O [Rutin] (stock concentration (mM, diluted 1:100): 10)",-0.59 (inactive),-1.04 (inactive),0.28 (inactive),-2.67
"O=C(O[C@H]1[C@H](Oc2ccccc2COC(=O)C2(O)C=CCCC2=O)O[C@H](CO)[C@@H](O)[C@@H]1O)c1ccccc1 (stereo not given in full) [Tremulacin] (stock concentration (mM, diluted 1:100): 10)",3.04 (inactive),-1.23 (inactive),-1.16 (inactive),-0.72 (inactive)
"Nc1c2c(nc3ccccc13)CCCC2 [Tacrine hydrochloride] (stock concentration (mM, diluted 1:100): 9)",10.2 (active),-2.37 (inactive),-5.79,2.93 (active)
"CN(C)CCc1c[nH]c2ccc(Cn3cncn3)cc12 [Rizatriptan benzoate] (stock concentration (mM, diluted 1:100): 10)",-0.91 (inactive),-0.35 (inactive),-1.17 (inactive),-0.18 (inactive)
